# From PubChem BioAssay AID434936 (National Center for Advancing Translational Sciences (NCATS), 2010)
# Results filed as inconclusive are left out. Unmarked numbers belong to inactive results. Activity calls are given as the source filed them. The call rests on the fitted dose curve; in most records, active means well fitted curve in either direction with a large enough effect; inconclusive means small, poorly fitted or top-dose-only effect; inactive means flat fitted curve, though single readings scatter.
# Molecular target: Neuropeptide S receptor (Homo sapiens) (UniProt Q6W5P4)
# Sequence (Q6W5P4 whole entry, looked up): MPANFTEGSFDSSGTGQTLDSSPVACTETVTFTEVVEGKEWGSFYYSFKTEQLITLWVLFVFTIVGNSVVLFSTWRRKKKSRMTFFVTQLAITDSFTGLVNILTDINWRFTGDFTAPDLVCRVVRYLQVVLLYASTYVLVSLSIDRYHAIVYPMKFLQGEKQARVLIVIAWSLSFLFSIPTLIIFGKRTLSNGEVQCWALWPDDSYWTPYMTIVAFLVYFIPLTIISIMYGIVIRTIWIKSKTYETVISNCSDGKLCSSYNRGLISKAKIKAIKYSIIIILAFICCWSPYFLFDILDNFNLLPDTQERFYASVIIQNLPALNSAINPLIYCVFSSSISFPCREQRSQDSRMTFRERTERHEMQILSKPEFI
# Assay: Confirmation Concentration-Response Assay for Antagonists of the Neuropeptide S Receptor: Robust Characterization of cAMP Signal Transduction
# Conditions: CHO-NPSR cells, NPS-stimulated cAMP TR-FRET; series mostly up to 50.7 µM; activity, negative = inhibition: at the top concentration
# Description: NIH Chemical Genomics Center [NCGC] NIH Molecular Libraries Probe Production centers Network [MLPCN] MLPCN Grant: X01-DA026210-01 Assay Submitter (PI): Heilig, Markus Alexander NCGC Assay Overview: Neuropeptide S receptor (NPSR), previously known as GPR154, is a recently de-orphanized G protein coupled receptor. Its endogenous ligand is the 20 amino acids peptide Neuropeptide S (NPS). […] NPS and its receptor are found in various tissues. Specifically they are highly expressed in brain areas that have been implicated in modulation of arousal, stress and anxiety. Central administration of NPS in mice produces an unusual profile of activity by inducing wakefulness and arousal, while at the same time suppressing anxiety. Therefore, NPSR may represent a novel drug target for the treatment of sleep and anxiety disorders. To identify NPSR antagonists, we developed a cell-based cAMP assay. NPS can stimulate the production of cAMP in Chinese hamster ovary cells stably expressing NPS receptor. This change in intracellular cAMP level can be detected by a homogeneous LANCE cAMP assay based on the TR-FRET (time resolved fluorescence resonance energy transfer) between a europium-labeled cAMP tracer complex and a cAMP-specific antibody labeled with Alexa Fluor 647. The europium-labeled cAMP tracer complex is formed by the tight interaction between Biotin-cAMP (b-cAMP) and streptavidin labeled with Europium-W8044 chelate (Eu-SA). Light pulse at 320 nm excites the europium of the cAMP tracer and the energy emitted is transferred to the Alexa molecule bound to the cAMP antibody, generating a TR-FRET signal at 665 nm. Residual energy from the europium will produce a light at 620 nm. The native unlabeled cAMP from cell lysates competes with the europium-cAMP tracer for antibody binding and reversely reduces the emission signal of Alexa by interrupting FRET between the two labeled molecules. Both emission signals from the FRET donor (620 nm) and the acceptor (665 nm) can be detected by a plate reader in the TRF mode. Expression of result in fluorescence ratio (665 nm/620 nm) helps to normalize differences due to cell density and reagent dispensing. This assay was successfully optimized to a 1536-well plate format. Select compounds from the primary screen (AID 1461) were chosen for confirmation based on potency, efficacy, SAR, and activity across other assays in PubChem and at NCGC. Other compounds are analogs of active compounds from the primary screen. This particular assay uses a high density of sampling across concentration-response space to establish more confidence estimates of potency.
# NCGC Assay Protocol Summary: A Chinese hamster ovary (CHO) cell line stably expressing the NPS receptor (CHO-NPSR) was obtained from Dr. Heilig lab at NIAAA and maintained in F-12 Kaighn's media (Invitrogen, Carlsbad, CA, 21127) supplemented with 10 % FBS, 100 units/ml penicillin, 100 ug/ml streptomycin and 250 ug/ml geneticin at 37C, 5% CO2 in a humidified atmosphere. Before the assay, aliquots of cells were frozen and stored at -135C. The assay was performed in 1536-well format. Data are reported for both the ratio of the two emission wavelengths, and also for the component 'donor' channel, Em2=620. […] IC50 values were determined from concentration-response data modeled with the standard Hill equation. NPS 1536-well assay protocol: (1) Fresh or frozen CHO-NPSR cells were suspended in F-12 Kaighn's media supplemented with 10 % FBS, 100 units/ml penicillin and 100 ug/ml streptomycin. Cells were plated at 4 ul/well (1200 cells) to white, tissue culture treated 1536-well plates, and then cultured at 37C, 5 % CO2 for 16 to 30 hours. (2) Add 23 nl/well of compound in DMSO solution. The final titration for each compound was between 0.6 nM and 46 uM. […]
Structure (SMILES),Potency,"activity, negative = inhibition [%]"
COc1cccc(C2c3c(ncn(-c4ccccc4Cl)c3=N)Oc3ccc4ccccc4c32)c1 (stereo unspecified),8.67 µM (active),
COc1ccc(C2c3c(N)nc(CCc4ccccc4)nc3Oc3ccc4ccccc4c32)cc1OC (stereo unspecified),24.4 µM (active),
S=P(c1ccccc1)(c1ccccc1)c1nc(CCCc2ccccc2)n2ccccc12,,14.1
COc1ccc(C2c3c(nc(CCc4ccccc4)[nH]c3=O)Oc3ccc4ccccc4c32)cc1OC (stereo unspecified),,-4.2
COc1cccc(C2c3c(ncn(-c4ccccc4C)c3=N)Oc3ccc4ccccc4c32)c1 (stereo unspecified),6.88 µM (active),
COc1cccc(C2c3c(ncn(-c4cccc(OC)c4)c3=N)Oc3ccc4ccccc4c32)c1 (stereo unspecified),6.88 µM (active),
S=P(c1ccccc1)(c1ccccc1)c1c[n+](C/C=C/c2ccccc2)c2ccccn12,0.56 µM (active),
COc1ccc(C2c3c(n(CCCc4ccccc4)cnc3=N)Oc3ccc4ccccc4c32)cc1OC (stereo unspecified),24.4 µM (active),
N=c1c2c(ccn1Cc1ccccc1)Oc1ccc3ccccc3c1C2c1ccccc1 (stereo unspecified),2.18 µM (active),
COc1cccc(C2c3c(ncn(-c4cccc(Br)c4)c3=N)Oc3ccc4ccccc4c32)c1 (stereo unspecified),12.2 µM (active),
N=c1c2c(ccn1-c1ccccc1)Oc1ccc3ccccc3c1C2c1ccccc1 (stereo unspecified),1.09 µM (active),
N#CC1=C(NC=NCc2ccccc2)Oc2ccc3ccccc3c2C1c1ccccc1 (stereo unspecified),1.37 µM (active),
COc1ccc(C2c3c(ncn(CCc4ccccc4)c3=N)Oc3ccc4ccccc4c32)cc1OC (stereo unspecified),27.4 µM (active),
COc1cccc(C2c3c(ncn(-c4cccc(C)c4)c3=N)Oc3ccc4ccccc4c32)c1 (stereo unspecified),9.72 µM (active),
CCOC(=O)CCCC(=O)Nc1ncnc2c1C(c1ccccc1)c1c(ccc3ccccc13)O2 (stereo unspecified),2.44 µM (active),
N=c1c2c(ccn1CCc1ccccc1)Oc1ccc3ccccc3c1C2c1ccccc1 (stereo unspecified),3.87 µM (active),

Structure (SMILES),Potency,"activity, negative = inhibition [%]"
Fc1ccc(-c2c(P(=S)(c3ccccc3)c3ccccc3)n3ccccc3[n+]2C/C=C/c2ccccc2)cc1,0.471 µM (active),
COc1ccc(C2c3ccccc3Oc3ncn(CCN4CCOCC4)c(=N)c32)cc1OC (stereo unspecified),4.87 µM (active),
COc1cccc(C2c3c(ncn(-c4ccc(C)cc4)c3=N)Oc3ccc4ccccc4c32)c1 (stereo unspecified),8.67 µM (active),
CCOC(=O)CCC(=O)Nc1ncnc2c1C(c1ccccc1)c1c(ccc3ccccc13)O2 (stereo unspecified),3.45 µM (active),
COc1ccc(C2C3=C(N=CN(CCN4CCOCC4)C3N)Oc3ccccc32)cc1OC (stereo unspecified),,-4.91
COc1cccc(C2c3c(ncn(-c4cccnc4)c3=N)Oc3ccc4ccccc4c32)c1 (stereo unspecified),8.67 µM (active),
COc1ccc(C2c3ccc4ccccc4c3Oc3ncn(CCN4CCOCC4)c(=N)c32)cc1OC (stereo unspecified),30.7 µM (active),
COc1cccc(C2c3c(ncn(CCN4CCOCC4)c3=N)Oc3ccc4ccccc4c32)c1 (stereo unspecified),12.2 µM (active),
N=c1c2c(ncn1-c1ccccc1)Oc1ccc3ccccc3c1C2c1ccc2c(c1)OCCO2 (stereo unspecified),2.18 µM (active),
COc1cccc(C2c3c(ncn(-c4ccc(F)cc4)c3=N)Oc3ccc4ccccc4c32)c1 (stereo unspecified),12.2 µM (active),
O=C(Cc1ccccc1)Nc1ncnc2c1C(c1ccccc1)c1c(ccc3ccccc13)O2 (stereo unspecified),2.74 µM (active),
CC(C)(C)OC(=O)Nc1ncnc2c1C(c1ccccc1)c1c(ccc3ccccc13)O2 (stereo unspecified),10.9 µM (active),
O=C(NCc1ccccc1)Nc1ncnc2c1C(c1ccccc1)c1c(ccc3ccccc13)O2 (stereo unspecified),30.7 µM (active),
COc1cccc(C2c3c(ncn(-c4ccc(C#N)cc4)c3=N)Oc3ccc4ccccc4c32)c1 (stereo unspecified),12.2 µM (active),
COc1ccc(-n2cnc3c(c2=N)C(c2cccc(OC)c2)c2c(ccc4ccccc24)O3)cc1 (stereo unspecified),6.88 µM (active),
